Inconclusive results are not listed. Entries that show only a call come without a potency. Calls of active or inactive are those of the source. The call rests on the fitted dose curve; in most records, active means well fitted cell-killing curve with a large enough effect in the repeat runs; inconclusive means weak or mixed curves, or effect the other way; inactive means flat fitted curve, though single readings scatter.

The assay is described as follows: cAMP Responsive Elements (CRE) small molecule antagonists, cell-based qHTS assay: qHTS cell viability counter screen (AID 2060913). Further: nearly all actives have a fitted effect of over 40% in size. The note with it: CRE-bla HEK293T viability, CellTiter-Glo luminescence, 5 h; series mostly up to 92.4 µM. Summed up:
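HEK293T CRE-bla, 2,000 cells/well, 18 h preincubation; cpd in DMSO + NKH477 0.25 uM final, 3 h 37 C/5% CO2; LiveBLAzer 2 h RT, then CellTiter-Glo 30 min RT, luminescence.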
In general terms: qHTS replaces the single test concentration by a dilution series.
In the case of `CSCC[C@H](NC(=O)[C@H](Cc1c[nH]c2ccccc12)NC(=O)CCNC(=O)OC(C)(C)C)C(=O)N[C@@H](CC(=O)O)C(=O)N[C@@H](Cc1ccccc1)C(N)=O`, the Potency result was “inactive”.
As for `CCN(CC)C(=O)N(CC)CC`, the Potency result is “inactive”.
Take `Cc1cccc(N(C)C(=S)Oc2ccc3c(c2)C2CCC3C2)c1` (stereo unspecified): the Potency result is “inactive”.
With `Cc1ccc2c(c1)C(=O)c1ccccc1C2=O`, the Potency result is “inactive”.
`COc1ccc(COC=O)cc1`: the Potency result was “inactive”.
With `CCOc1cc([N+](=O)[O-])c(OCC)cc1N1CCOCC1`, the Potency entry was “inactive”.
With `CC1(C)[C@H]2CC[C@](C)(C2)[C@H]1O` the entry was “inactive”; with `CCCCCC/C=C/C=O`, “inactive”.
With `O=S(=O)(O)c1ccc(Nc2nc(Nc3ccc(/C=C/c4ccc(Nc5nc(Nc6ccc(S(=O)(=O)O)cc6)nc(N(CCO)CCO)n5)cc4S(=O)(=O)O)c(S(=O)(=O)O)c3)nc(N(CCO)CCO)n2)cc1` the entry was “inactive”; with `O=C(NO)c1ccccc1`, “inactive”.
On to `Cc1ccc(C(=O)C(C)CN2CCCCC2)cc1` (stereo unspecified), for which the Potency entry was “inactive”.
Consider `Cc1cc(NC(=O)C(=O)O)cc(C)c1Oc1ccc(O)c2c1CCC2`, for which the Potency result was “inactive”.
For the molecule `O=C(O)CCCl`, the Potency entry was “inactive”.
On to `CN(C)CCCCl`, for which the Potency entry is “inactive”.
As to `FC(F)(F)C(F)(F)C(F)(F)C(F)(F)C(F)(F)C(F)(F)CCI`, the Potency result was “inactive”.
As to `CC(C)N(c1ccccc1)C(C)C`, the Potency entry was “inactive”.
On to `CCCCCCCCCCCCCCNCCO`, for which the Potency result was “inactive”.
For `CCO[Si](CCC1CCC2OC2C1)(OCC)OCC` (stereo unspecified), the Potency result is “inactive”.
Turning to `O=C(/C=C/c1ccccc1)OC/C=C/c1ccccc1`, the Potency entry is “inactive”.
On to `O=C(c1ccccc1)c1ccc(O)c(O)c1O`, for which the Potency entry was “inactive”.
Take `CCCC(O)C(O)CO` (stereo unspecified): the Potency result was “inactive”.

(Values after PubChem BioAssay (Tox21).)
